The full list was thinned out, with the strongest signals kept by preference.
Experiments:
Test in all cases: glycan array binding signal (z-score within array); higher = stronger binding
Details in all cases: glycan notation: IUPAC condensed, linker removed
[1] = target: Fuc(a1-2)Gal(b1-3)GlcNAc(b1-3)Gal(b1-4)Glc
In short: (§1)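 Negative Z-scores can be read as non-binding. The Z-score is calculated within each array and then averaged across arrays of one protein sequence at different concentrations or buffers and across linkers. Arrays, 3228 in all, were curated from the Consortium for Functional Glycomics database and kept only where the protein sequence was available.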

[2] = target: Fuc(a1-2)Gal(b1-4)[Fuc(a1-3)]GlcNAc(b1-3)Gal(b1-4)[Fuc(a1-3)]GlcNAc(b1-3)Gal(b1-4)[Fuc(a1-3)]GlcNAc
In short: as §1

Fuc(a1-2)[Gal(a1-3)]Gal = target: Fuc(a1-2)[Gal(a1-3)]Gal
In short: as §1

[3] = target: Fuc(a1-2)[Gal(a1-3)]Gal(b1-3)GlcNAc(b1-2)Man(a1-3)[Fuc(a1-2)[Gal(a1-3)]Gal(b1-3)GlcNAc(b1-2)Man(a1-6)]Man(b1-4)GlcNAc(b1-4)GlcNAc
In short: as §1

[4] = target: Fuc(a1-2)[Gal(a1-4)]Gal(b1-4)GlcNAc
In short: as §1

[5] = target: Fuc(a1-2)[GalNAc(a1-3)]Gal(b1-4)[Fuc(a1-3)]GlcNAc(b1-3)GalNAc
In short: as §1

[6] = target: Fuc(a1-2)[GalNAc(b1-3)]Gal
In short: as §1

Fuc(b1-3)GlcNAc = target: Fuc(b1-3)GlcNAc
In short: as §1

Gal(a1-2)Gal = target: Gal(a1-2)Gal
In short: as §1

[7] = target: Gal(a1-3)Gal(b1-3)[Fuc(a1-4)]GlcNAc(b1-2)Man(a1-3)[Gal(a1-3)Gal(b1-3)[Fuc(a1-4)]GlcNAc(b1-2)Man(a1-6)]Man(b1-4)GlcNAc(b1-4)GlcNAc
In short: as §1

[8] = target: Gal(b1-3)GlcNAc(b1-3)Gal(b1-4)Glc
In short: as §1

[9] = target: Gal(b1-3)GlcNAc(b1-3)Gal(b1-4)[Fuc(a1-3)]GlcNAc(b1-6)[Gal(b1-3)GlcNAc(b1-3)]Gal(b1-4)Glc
In short: as §1

[10] = target: Gal(b1-3)GlcNAc(b1-6)[Gal(b1-3)]GalNAc
In short: as §1

[11] = target: Gal(b1-3)[Fuc(a1-4)]GlcNAc(b1-3)Gal(b1-3)[Fuc(a1-4)]GlcNAc
In short: as §1

Gal(b1-4)GlcNAc = target: Gal(b1-4)GlcNAc
In short: as §1

[12] = target: Gal(b1-4)GlcNAc(b1-2)Man(a1-3)[Gal(b1-4)GlcNAc(b1-2)Man(a1-6)][Gal(b1-4)GlcNAc(b1-4)]Man(b1-4)GlcNAc(b1-4)[Fuc(a1-6)]GlcNAc
In short: as §1

[13] = target: Gal(b1-4)GlcNAc(b1-2)Man(a1-6)Man(b1-4)GlcNAc(b1-4)GlcNAc
In short: as §1

[14] = target: Gal(b1-4)GlcNAc(b1-3)Gal(b1-4)GlcNAc(b1-2)Man(a1-3)[Gal(b1-4)GlcNAc(b1-3)Gal(b1-4)GlcNAc(b1-2)Man(a1-6)]Man(b1-4)GlcNAc(b1-4)GlcNAc
In short: as §1

[15] = target: Gal(b1-4)GlcNAc(b1-3)Gal(b1-4)GlcNAc(b1-3)Gal(b1-4)GlcNAc(b1-3)Gal(b1-4)GlcNAc(b1-2)Man(a1-3)[Gal(b1-4)GlcNAc(b1-3)Gal(b1-4)GlcNAc(b1-3)Gal(b1-4)GlcNAc(b1-3)Gal(b1-4)GlcNAc(b1-2)Man(a1-6)]Man(b1-4)GlcNAc(b1-4)GlcNAc
In short: as §1

[16] = target: Gal(b1-4)GlcNAc(b1-3)Gal(b1-4)GlcNAc(b1-3)Gal(b1-4)GlcNAc(b1-3)Gal(b1-4)GlcNAc(b1-3)Gal(b1-4)GlcNAc(b1-3)Gal(b1-4)GlcNAc(b1-2)Man(a1-3)[Gal(b1-4)GlcNAc(b1-3)Gal(b1-4)GlcNAc(b1-3)Gal(b1-4)GlcNAc(b1-3)Gal(b1-4)GlcNAc(b1-3)Gal(b1-4)GlcNAc(b1-3)Gal(b1-4)GlcNAc(b1-2)Man(a1-6)]Man(b1-4)GlcNAc(b1-4)GlcNAc
In short: as §1

[17] = target: Gal(b1-4)GlcNAc(b1-3)Gal(b1-4)GlcNAc(b1-6)[Gal(b1-3)]GalNAc
In short: as §1

[18] = target: Gal(b1-4)GlcNAc(b1-3)GalNAc
In short: as §1

[19] = target: Gal(b1-4)GlcNAc(b1-3)[GlcNAc(b1-6)]Gal(b1-4)GlcNAc
In short: as §1

Gal(b1-6)Gal = target: Gal(b1-6)Gal
In short: as §1

Gal3S(b1-3)GlcNAc = target: Gal3S(b1-3)GlcNAc
In short: as §1

[20] = target: Gal3S(b1-4)[Fuc(a1-3)]GlcNAc6S
In short: as §1

Gal6P(b1-4)GlcNAc = target: Gal6P(b1-4)GlcNAc
In short: as §1

GalNAc(b1-3)Gal = target: GalNAc(b1-3)Gal
In short: as §1

GalNAc(b1-3)GalNAc = target: GalNAc(b1-3)GalNAc
In short: as §1

GalNAc(b1-6)GalNAc = target: GalNAc(b1-6)GalNAc
In short: as §1

[21] = target: GlcNAc(a1-3)Gal(b1-4)GlcNAc
In short: as §1

[22] = target: GlcNAc(b1-2)Man(a1-3)[GlcNAc(b1-4)][GlcNAc(b1-2)Man(a1-6)]Man(b1-4)GlcNAc(b1-4)[Fuc(a1-6)]GlcNAc
In short: as §1

[23] = target: GlcNAc(b1-3)Gal(b1-4)GlcNAc
In short: as §1

[24] = target: GlcNAc(b1-3)Gal(b1-4)GlcNAc(b1-2)[GlcNAc(b1-3)Gal(b1-4)GlcNAc(b1-6)]Man(a1-6)[GlcNAc(b1-3)Gal(b1-4)GlcNAc(b1-2)Man(a1-3)]Man(b1-4)GlcNAc(b1-4)GlcNAc
In short: as §1

[25] = target: GlcNAc(b1-3)Gal(b1-4)GlcNAc(b1-3)Gal(b1-4)GlcNAc(b1-2)Man(a1-3)[GlcNAc(b1-3)Gal(b1-4)GlcNAc(b1-3)Gal(b1-4)GlcNAc(b1-2)Man(a1-6)]Man(b1-4)GlcNAc(b1-4)[Fuc(a1-6)]GlcNAc
In short: as §1

[26] = target: GlcNAc(b1-3)Gal(b1-4)GlcNAc(b1-3)Gal(b1-4)GlcNAc(b1-2)[GlcNAc(b1-3)Gal(b1-4)GlcNAc(b1-3)Gal(b1-4)GlcNAc(b1-6)]Man(a1-6)[GlcNAc(b1-3)Gal(b1-4)GlcNAc(b1-3)Gal(b1-4)GlcNAc(b1-2)Man(a1-3)]Man(b1-4)GlcNAc(b1-4)[Fuc(a1-6)]GlcNAc
In short: as §1

[27] = target: GlcNAc(b1-3)Gal(b1-4)GlcNAc(b1-3)Gal(b1-4)GlcNAc(b1-3)Gal(b1-4)GlcNAc(b1-3)Gal(b1-4)GlcNAc(b1-2)Man(a1-3)[GlcNAc(b1-3)Gal(b1-4)GlcNAc(b1-3)Gal(b1-4)GlcNAc(b1-3)Gal(b1-4)GlcNAc(b1-3)Gal(b1-4)GlcNAc(b1-2)Man(a1-6)]Man(b1-4)GlcNAc(b1-4)[Fuc(a1-6)]GlcNAc
In short: as §1

[28] = target: GlcNAc(b1-3)Gal(b1-4)GlcNAc(b1-6)[GlcNAc(b1-3)]Gal(b1-4)GlcNAc
In short: as §1

[29] = target: GlcNAc(b1-3)[GlcNAc(b1-6)]Gal(b1-4)GlcNAc
In short: as §1

Kdn(a2-3)Gal(b1-3)GalNAc = target: Kdn(a2-3)Gal(b1-3)GalNAc
In short: as §1

[30] = target: Man(a1-2)Man(a1-2)Man(a1-6)[Man(a1-3)]Man
In short: as §1

[31] = target: Man(a1-2)Man(a1-3)[Man(a1-2)Man(a1-6)]Man(a1-6)[Man(a1-2)Man(a1-2)Man(a1-3)]Man
In short: as §1

[32] = target: Man(a1-2)Man(a1-3)[Man(a1-6)]Man(a1-6)[Man(a1-2)Man(a1-3)]Man(b1-4)GlcNAc(b1-4)GlcNAc
In short: as §1

[33] = target: Man(a1-2)Man(a1-6)[Man(a1-3)]Man(a1-6)[Man(a1-2)Man(a1-2)Man(a1-3)]Man(b1-4)GlcNAc(b1-4)GlcNAc
In short: as §1

[34] = target: Neu5Ac(a2-3)Gal(b1-4)GlcNAc(b1-3)Gal(b1-4)GlcNAc
In short: as §1

[35] = target: Neu5Ac(a2-3)Gal(b1-4)GlcNAc(b1-3)Gal(b1-4)GlcNAc(b1-3)[Neu5Ac(a2-3)Gal(b1-4)GlcNAc(b1-3)Gal(b1-4)GlcNAc(b1-6)]GalNAc
In short: as §1

Neu5Ac(a2-6)Gal(b1-4)Glc = target: Neu5Ac(a2-6)Gal(b1-4)Glc
In short: as §1

[36] = target: Neu5Ac(a2-6)GlcNAc(b1-4)GlcNAc
In short: as §1

[37] = target: Neu5Gc(a2-3)Gal(b1-4)GlcNAc(b1-3)Gal(b1-4)GlcNAc(b1-2)Man(a1-3)[Neu5Gc(a2-3)Gal(b1-4)GlcNAc(b1-3)Gal(b1-4)GlcNAc(b1-2)Man(a1-6)]Man(b1-4)GlcNAc(b1-4)GlcNAc
In short: as §1

B1: Langerin K313I (Homo sapiens), Q9UJ71 (protein)
chain: STLNAQIPELKSDLEKASALNTKIRALQGSLENMSKLLKRQNDILQVVSQGWKYFKGNFYYFSLIPKTWYSAEQFCVSRNSHLTSVTSESEQEFLYKTAGGLIYWIGLTKAGMEGDWSWVDDTPFNKVQSARFWIPGEPNNAGNNEHCGNIKAPSLQAWNDAPCDITFLFICKRPYVPSEP
glycan array binding signal (z-score) [1]: -0.379 | glycan array binding signal (z-score) [2]: -0.042 | glycan array binding signal (z-score) (Fuc(a1-2)[Gal(a1-3)]Gal): 4.11 | glycan array binding signal (z-score) [3]: -0.164 | glycan array binding signal (z-score) [4]: -0.287 | glycan array binding signal (z-score) [5]: 0.321 | glycan array binding signal (z-score) [6]: -0.358 | glycan array binding signal (z-score) (Fuc(b1-3)GlcNAc): -0.307 | glycan array binding signal (z-score) (Gal(a1-2)Gal): -0.155 | glycan array binding signal (z-score) [7]: 0.468 | glycan array binding signal (z-score) [8]: -0.361 | glycan array binding signal (z-score) [9]: -0.333 | glycan array binding signal (z-score) [10]: -0.253 | glycan array binding signal (z-score) [11]: 0.067 | glycan array binding signal (z-score) (Gal(b1-4)GlcNAc): -0.346 | glycan array binding signal (z-score) [12]: -0.254 | glycan array binding signal (z-score) [13]: -0.235 | glycan array binding signal (z-score) [14]: 0.326 | glycan array binding signal (z-score) [15]: 0.149 | glycan array binding signal (z-score) [16]: 0.037 | glycan array binding signal (z-score) [17]: 0.134 | glycan array binding signal (z-score) [18]: -0.373 | glycan array binding signal (z-score) [19]: -0.314 | glycan array binding signal (z-score) (Gal(b1-6)Gal): -0.178 | glycan array binding signal (z-score) (Gal3S(b1-3)GlcNAc): -0.376 | glycan array binding signal (z-score) [20]: -0.39 | glycan array binding signal (z-score) (Gal6P(b1-4)GlcNAc): -0.298 | glycan array binding signal (z-score) (GalNAc(b1-3)Gal): -0.374 | glycan array binding signal (z-score) (GalNAc(b1-3)GalNAc): 3.83 | glycan array binding signal (z-score) (GalNAc(b1-6)GalNAc): -0.384 | glycan array binding signal (z-score) [21]: -0.393 | glycan array binding signal (z-score) [22]: 4.2 | glycan array binding signal (z-score) [23]: 3.17 | glycan array binding signal (z-score) [24]: 4.12 | glycan array binding signal (z-score) [25]: 3.2 | glycan array binding signal (z-score) [26]: 9.38 | glycan array binding signal (z-score) [27]: -0.005 | glycan array binding signal (z-score) [28]: 10.1 | glycan array binding signal (z-score) [29]: 6.18 | glycan array binding signal (z-score) (Kdn(a2-3)Gal(b1-3)GalNAc): 0.361 | glycan array binding signal (z-score) [30]: 7.95 | glycan array binding signal (z-score) [31]: 3.54 | glycan array binding signal (z-score) [32]: -0.194 | glycan array binding signal (z-score) [33]: 0.146 | glycan array binding signal (z-score) [34]: -0.396 | glycan array binding signal (z-score) [35]: -0.089 | glycan array binding signal (z-score) (Neu5Ac(a2-6)Gal(b1-4)Glc): -0.278 | glycan array binding signal (z-score) [36]: -0.387 | glycan array binding signal (z-score) [37]: 0.158
